Source: PubChem BioAssay (NCATS)
Records with an inconclusive call do not appear. Activity calls are given as the source filed them. Calls come from the whole dose curve; as a rule, active = well fitted curve in the direction sought with a large enough effect; inconclusive = small, poorly fitted or top-dose-only effect, or another doubt; inactive = no such curve, though single readings can be large; an effect the other way counts as inactive or inconclusive.

Legend:
[1] = qHTS to identify inhibitors of the type 1 interferon - major histocompatibility complex class I in skeletal muscle: primary screen against the NCATS Pharmaceutical Collection (AID 1347407);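 note: luminescence of HiBiT knocked into endogenous HLA-B as interferon-induced MHC class I level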
Outline: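 HLA-B HiBiT myoblasts, dexamethasone-free growth medium + 4 ng/ml IFN-b; compounds pinned 1 h after seeding, […] from 46 uM; 24 h, 37 C, 5% CO2; lytic HiBiT detection, 10 min RT, luminescence.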

[2] = biological target: Protein phosphatase 1D (Homo sapiens) (UniProt O15297); assay: RapidFire Mass Spectrometry qHTS Assay for Modulators of WT P53-Induced Phosphatase 1 (WIP1) (AID 1347424); note: series mostly up to about 63 µM
Chain of Protein phosphatase 1D (Homo sapiens) (O15297 whole entry, looked up): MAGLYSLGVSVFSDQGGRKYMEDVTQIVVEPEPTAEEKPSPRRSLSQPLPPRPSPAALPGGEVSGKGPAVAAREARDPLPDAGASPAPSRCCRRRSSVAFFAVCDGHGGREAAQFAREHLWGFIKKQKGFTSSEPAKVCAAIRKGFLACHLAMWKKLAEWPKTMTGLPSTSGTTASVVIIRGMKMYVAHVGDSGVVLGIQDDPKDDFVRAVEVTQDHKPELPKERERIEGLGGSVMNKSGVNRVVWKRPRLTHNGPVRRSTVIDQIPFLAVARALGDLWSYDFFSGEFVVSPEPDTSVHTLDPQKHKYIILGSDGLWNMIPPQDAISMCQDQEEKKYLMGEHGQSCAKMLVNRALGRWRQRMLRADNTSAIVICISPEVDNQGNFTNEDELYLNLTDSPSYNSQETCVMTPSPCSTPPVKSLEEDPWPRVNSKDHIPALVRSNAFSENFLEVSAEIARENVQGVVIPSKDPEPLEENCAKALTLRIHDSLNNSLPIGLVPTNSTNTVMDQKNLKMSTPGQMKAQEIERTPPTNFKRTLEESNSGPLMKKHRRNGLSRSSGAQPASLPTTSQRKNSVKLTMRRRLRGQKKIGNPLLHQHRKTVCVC
Outline: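 RapidFire MS readout of dephosphorylated VEPPL-S-QETFS product, with 1 uM isotope-labelled peptide standard. Reaction: 10 nM WIP1, 2 uM phosphopeptide substrate, 5 min, room temperature, after 1 h compound preincubation; stopped with 0.5% formic acid.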

[3] = biological target: Protein phosphatase 1D (Homo sapiens) (UniProt O15297); assay: Rhodamine-PBP qHTS Assay for Modulators of WT P53-Induced Phosphatase 1 (WIP1) (AID 1347425)
Outline: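 Read-out: Rhodamine-PBP fluorescence (ex 525/em 598 nm) for released Pi, read each minute for 11 min after adding 10 uM VEPPL-pS-QETFS; signal taken as f1 minus pre-substrate f0. Enzyme 5 nM WIP1 with 1 hr room-temperature compound preincubation.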

[4] = Primary qHTS for inhibitors of La Crosse Virus (LACV) - induced cell death in SH-SY5Y cells (AID 1508616);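 note: top concentration of the series differs between compounds; higher means more rescue of cells from virus-induced death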
Outline: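 Screening measures cell viability in LACV-infected SH-SY5Y cultures. Compound was added before virus (0.01 MOI), and ATP was detected by luminescence 6 days later.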

[5] = biological target: Calcium and integrin-binding protein 1 (Homo sapiens) (UniProt Q99828); assay: Primary qHTS for Identification of Calcium Integrin Binding Protein 1 (CIB1) Competitor (AID 1508620);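 note: GST tagged CIB1 binding a fluorescein labelled alphaIIb integrin peptide tracer; top concentration of the series differs between compounds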
Chain of Calcium and integrin-binding protein 1 (Homo sapiens) (Q99828 whole entry, looked up): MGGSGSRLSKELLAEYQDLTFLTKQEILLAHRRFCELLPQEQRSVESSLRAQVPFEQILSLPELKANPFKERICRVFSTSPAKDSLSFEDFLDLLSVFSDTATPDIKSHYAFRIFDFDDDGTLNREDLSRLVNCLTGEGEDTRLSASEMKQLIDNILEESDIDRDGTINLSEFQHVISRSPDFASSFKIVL
Outline: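 Fluorescence polarization competition: GST-tagged CIB1 (1 uM final) preincubated with compound 15 min at room temperature, then FITC-labelled alphaIIb peptide (100 nM final) added. After 15 min at room temperature, polarization read at Ex 480/Em 540.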

[6] = qHTS to identify inhibitors of the type 1 interferon - major histocompatibility complex class I in skeletal muscle: primary screen against the NCATS Mechanism Interrogation Plate v5.0 (MIPE) Libary (AID 1347411); note: nearly all actives have a fitted effect of over 65% in size
Outline: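 IFN-beta-driven (4 ng/ml) HLA-B-HiBit expression in CRISPR-tagged C25cl48 myoblasts; compounds 11-pt, 1:3, max 46 uM, 24 hr exposure; lytic NanoLuc complementation luminescence.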

Measured: outcome

CCCCCCCCCCCCCCCCCCO
not listed: [6]
inactive: all other assays above

O=c1[nH]c(=O)n([C@H]2C[C@H](O)[C@@H](CO)O2)cc1I
inactive: all assays above

Cc1c(N(C)C)c(=O)n(-c2ccccc2)n1C
not listed: [6]
inactive: all other assays above

CCOC(=O)OC(C)OC(=O)[C@@H]1N2C(=O)[C@@H](NC(=O)[C@H](N)c3ccccc3)[C@H]2SC1(C)C (some centres not stated)
not listed: [6]
inactive: all other assays above

CC1CCN(CCCC(=O)c2ccc(F)cc2)CC1
not listed: [6]
inactive: all other assays above

OCCN1C[C@H](O)[C@@H](O)[C@H](O)[C@H]1CO
not listed: [4]
inactive: all other assays above

NCc1ccc(S(N)(=O)=O)cc1
inactive: [1] | [2] | [3] | [4]

C=CCOc1ccccc1OCC(O)CNC(C)C (configuration not stated)
inactive: [1] | [2] | [3] | [4]

CCCCCOC(=O)Nc1nc(=O)n([C@@H]2O[C@H](C)[C@@H](O)[C@H]2O)cc1F
inactive: all assays above

CN(C(=O)c1c(O)c2ccccc2n(C)c1=O)c1ccccc1
inactive: all assays above

CC1(C)[C@@H](OC(=O)CCC(=O)O)CC[C@]2(C)[C@H]3C(=O)C=C4[C@@H]5C[C@@](C)(C(=O)O)CC[C@]5(C)CC[C@@]4(C)[C@]3(C)CC[C@@H]12
inactive: [1]
